# Results filed as inconclusive are left out. Entries that show only a call come without a potency. The source made the active and inactive calls. The call rests on the fitted dose curve; in most records, active means well fitted curve in the direction sought with a large enough effect; inconclusive means small, poorly fitted or top-dose-only effect, or another doubt; inactive means no such curve, though single readings can be large; an effect the other way counts as inactive or inconclusive.
# Test: qHTS for compounds that reverse cellular toxicity of Amyloid beta (A-beta) peptide in yeast: LOPAC Validation Assay (AID 720559)
# Conditions: yeast expressing A-beta; series mostly up to 46.1 µM
# In short: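 Medium dispensed, compounds pinned, A-beta yeast suspension added; plates held at 30 C for 48 hr; absorbance measured at 600 nm to gauge growth; values scaled between DMSO and FeCl3/clioquinol (equimolar) controls.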
row,SMILES,outcome
1,CC(C)(C)NCC(O)COc1cccc2[nH]c(=O)[nH]c12 (configuration not stated),inactive
2,CC(C)(C)c1ccc(/C=C/C(=O)Nc2ccc3c(c2)OCCO3)cc1,inactive
3,O=C1OC(=O)C2C3CCC(O3)C12 (configuration not stated),inactive
4,CCCCCCCCCCCCCCSCC(=O)O,inactive
5,N#C/C(=C\c1ccc(O)c(O)c1)C(=O)NCCc1ccccc1,inactive
6,COc1ccc(-c2cc3ncc(C)n3c(Nc3ncccc3C(N)=O)n2)cc1OC,inactive
7,CC(C)C[C@H](NC(=O)[C@H](O)[C@H](N)Cc1ccccc1)C(=O)O,inactive
8,NC(=O)CNCCC(c1ccccc1)c1ccccc1,inactive
9,NCC(O)C1CCCCCCC1 (configuration not stated),inactive
10,Nc1nc2[nH]c(=O)cnc2c(=O)[nH]1,inactive
11,Cn1c(=O)c2c(nc(/C=C/c3cccc(Cl)c3)n2C)n(C)c1=O,inactive
12,O=C(O)CCC(=O)N1CCCC1C(=O)O (configuration not stated),inactive
13,Nc1ncnc2c1c(-c1ccc(Oc3ccccc3)cc1)cn2C1CCCC1,inactive
14,Cc1nc2c(OCc3ccccc3)cccn2c1CC#N,inactive
15,O=C(O)CCC/C=C\C[C@@H]1[C@@H](/C=C/[C@H](O)C2Cc3ccccc3C2)[C@@H](F)C[C@@H]1O,inactive
16,CCCCCCC(=O)OC1CC(C)(C)NC(C)(C)C1,inactive
17,NCC(O)(CS(=O)(=O)O)c1ccc(Cl)cc1 (configuration not stated),inactive
18,COc1ccc(C(=O)NCc2cccnc2)cc1C(=O)NCc1cccnc1,inactive

row,SMILES,outcome
1,O=C(O)c1ccccc1Nc1cccc(OCc2ccc3ccccc3n2)c1,inactive
2,CC(=O)[C@H]1CCC2C3CC=C4C[C@@H](OS(=O)(=O)O)CC[C@]4(C)C3CC[C@@]21C (some centres not stated),inactive
3,NC(=O)CC[C@H](N)C(=O)O,inactive
4,Cc1nc(N=Nc2cc(S(=O)(=O)O)c3cc([N+](=O)[O-])cc(S(=O)(=O)O)c3c2)c(COP(=O)(O)O)c(C=O)c1O,inactive
5,O=C1NC(=O)c2cc(Nc3ccccc3)c(Nc3ccccc3)cc21,inactive
6,COc1ccccc1N1CCN(CCCCN2C(=O)c3ccccc3C2=O)CC1,inactive
7,CCCCCCCCCC[Si](C)(C)CCC(=O)NC(Cc1ccc(C)cc1)c1ccccc1 (configuration not stated),inactive
8,O=c1[nH]c(=O)c2nc3ccccc3nc2[nH]1,inactive
9,C[C@](Cc1ccc(O)c(O)c1)(NN)C(=O)O,inactive
10,C[C@]12C=CC(=O)C=C1CC[C@@H]1C2=CC[C@]2(C)[C@@H](C(=O)CN3CCN(c4cc(N5CCCC5)nc(N5CCCC5)n4)CC3)CC[C@@H]12,inactive
11,Cc1ccccc1/C=C/C1=NCCN1,inactive
12,NC1(C(=O)O)CCCCC1,inactive
13,COC(=O)C1=C(C)NC(C)=C([N+](=O)[O-])C1c1ccccc1C(F)(F)F (configuration not stated),inactive
14,O=C(O)Cc1c[nH]c2ccc(O)cc12,inactive
15,CCCn1c(=O)c2[nH]c(-c3ccc(S(=O)(=O)O)cc3)nc2n(CCC)c1=O,inactive
16,[Li+],inactive
17,NC[C@@H]1O[C@H](c2ccccc2)Cc2c1ccc(O)c2O,inactive
18,COc1cc([C@@H]2c3cc4c(cc3[C@H](O)C3COC(=O)[C@@H]32)OCO4)cc(OC)c1OC (some centres not stated),inactive

# Test: qHTS for Activators of Parkin Expression: LOPAC Validation Assay (NLuc Reporter) (AID 720572)
# Conditions: Parkin promoter NanoLuc reporter cells, luminescence; series mostly up to 46.1 µM
# In short: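 NLuc signal, read 10 min after reagent and following a prior FLuc read, is normalized to DMSO (0) and positive controls (100%). Cells: neuronal Parkin-promoter coincidence reporter line; compounds tested 7-point, 24 h, 37 C, 5% CO2.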
row,SMILES,Potency
1,CC(C)(C)NCC(O)COc1cccc2[nH]c(=O)[nH]c12 (configuration not stated),inactive
2,CC(C)(C)c1ccc(/C=C/C(=O)Nc2ccc3c(c2)OCCO3)cc1,inactive
3,C=C1C[C@@]23CC[C@H]4[C@@](C)(CCC[C@@]4(C)C(=O)OC4OC(CO)C(O)C(O)C4O)[C@@H]2CC[C@]1(OC1OC(CO)C(O)C(O)C1OC1OC(CO)C(O)C(O)C1O)C3 (some centres not stated),inactive
4,O=C1OC(=O)C2C3CCC(O3)C12 (configuration not stated),inactive
5,CCCCCCCCCCCCCCSCC(=O)O,inactive
6,N#C/C(=C\c1ccc(O)c(O)c1)C(=O)NCCc1ccccc1,inactive
7,COc1ccc(-c2cc3ncc(C)n3c(Nc3ncccc3C(N)=O)n2)cc1OC,inactive
8,CC(C)C[C@H](NC(=O)[C@H](O)[C@H](N)Cc1ccccc1)C(=O)O,inactive
9,NC(=O)CNCCC(c1ccccc1)c1ccccc1,inactive
10,NCC(O)C1CCCCCCC1 (configuration not stated),inactive
11,Nc1nc2[nH]c(=O)cnc2c(=O)[nH]1,inactive
12,Cn1c(=O)c2c(nc(/C=C/c3cccc(Cl)c3)n2C)n(C)c1=O,inactive
13,O=C(O)CCC(=O)N1CCCC1C(=O)O (configuration not stated),inactive
14,Nc1ncnc2c1c(-c1ccc(Oc3ccccc3)cc1)cn2C1CCCC1,inactive
15,Cc1nc2c(OCc3ccccc3)cccn2c1CC#N,inactive
16,CCCCCCC(=O)OC1CC(C)(C)NC(C)(C)C1,inactive
17,NCC(O)(CS(=O)(=O)O)c1ccc(Cl)cc1 (configuration not stated),inactive
18,COc1ccc(C(=O)NCc2cccnc2)cc1C(=O)NCc1cccnc1,inactive

row,SMILES,Potency
1,O=C(O)c1ccccc1Nc1cccc(OCc2ccc3ccccc3n2)c1,inactive
2,CC(=O)[C@H]1CCC2C3CC=C4C[C@@H](OS(=O)(=O)O)CC[C@]4(C)C3CC[C@@]21C (some centres not stated),inactive
3,NC(=O)CC[C@H](N)C(=O)O,inactive
4,Cc1nc(N=Nc2cc(S(=O)(=O)O)c3cc([N+](=O)[O-])cc(S(=O)(=O)O)c3c2)c(COP(=O)(O)O)c(C=O)c1O,inactive
5,O=C1NC(=O)c2cc(Nc3ccccc3)c(Nc3ccccc3)cc21,inactive
6,COc1ccccc1N1CCN(CCCCN2C(=O)c3ccccc3C2=O)CC1,inactive
7,CCCCCCCCCC[Si](C)(C)CCC(=O)NC(Cc1ccc(C)cc1)c1ccccc1 (configuration not stated),inactive
8,O=c1[nH]c(=O)c2nc3ccccc3nc2[nH]1,inactive
9,C[C@](Cc1ccc(O)c(O)c1)(NN)C(=O)O,inactive
10,C[C@]12C=CC(=O)C=C1CC[C@@H]1C2=CC[C@]2(C)[C@@H](C(=O)CN3CCN(c4cc(N5CCCC5)nc(N5CCCC5)n4)CC3)CC[C@@H]12,inactive
11,Cc1ccccc1/C=C/C1=NCCN1,inactive
12,NC1(C(=O)O)CCCCC1,inactive
13,COC(=O)C1=C(C)NC(C)=C([N+](=O)[O-])C1c1ccccc1C(F)(F)F (configuration not stated),inactive
14,O=C(O)Cc1c[nH]c2ccc(O)cc12,inactive
15,CCCn1c(=O)c2[nH]c(-c3ccc(S(=O)(=O)O)cc3)nc2n(CCC)c1=O,inactive
16,[Li+],inactive
17,NC[C@@H]1O[C@H](c2ccccc2)Cc2c1ccc(O)c2O,inactive
18,COc1cc([C@@H]2c3cc4c(cc3[C@H](O)C3COC(=O)[C@@H]32)OCO4)cc(OC)c1OC (some centres not stated),inactive

# Source: PubChem BioAssay (NCATS)
